# In PubChem BioAssay AID602393 (Broad Institute, 2012):
# The whole screen tested about 350,000 compounds, of which about 7,000 (2%) were called active. The sample as a whole holds a higher share of actives than the screen did. Values without a mark were called inactive. Cut-off read from the data, not from the text of the source: active = activation above about 40%; inconclusive = no clear call, values can overlap the other calls; inactive = below that.
# Assay: Bmi1 luciferase reporter increase in mESCs, primary screen, esBAF inhibitor project, mouse ES cells, Bmi1 luciferase knock-in, single point (AID 602393);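 note: 0% = median of the plate's neutral control wells and 100% = double that signal; a rise in the Bmi1 reporter signal indicates esBAF inhibition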
# Details: 24 h, at 12.5 µM, hits give high values, 100% = twice the neutral-well signal
row,Compound,reporter increase
1,OC(c1ccccc1)c1nc(-c2cnc3ccccc3c2)cs1 (stereo not given),50.7% (active)
2,CCCC(=O)Nc1ccc2c(c1)C(=O)N(C)[C@H]1CC[C@@H](CC(=O)NCc3cccc(F)c3)O[C@H]1CO2,11.9%
3,COc1ccc(Nc2cc(=O)oc3ccccc23)cc1,3.87%
4,O=C(Nc1ccc(Cl)cc1)N1C[C@@H]2[C@H](c3ccccc31)[C@@H](CO)N2C(=O)c1cccnc1,13.8%
5,O=C(NCCC1=CCCCC1)c1ccc(-n2cncn2)cc1,42.2% (active)
6,CO[C@H]1CN(C)C(=O)c2cc(NS(=O)(=O)CC(F)(F)F)ccc2OC[C@@H](C)N(C(=O)c2ccc3c(c2)OCO3)C[C@@H]1C,2.12%
7,CCOC(=O)C1=C(c2ccccc2)O/C(=C(/C(=O)OC)C(F)(F)F)S1,-7.41%
8,Cc1ccc(S(=O)(=O)N[C@@H]2CC[C@H](CCn3cc(C4(O)CCCC4)nn3)O[C@H]2CO)cc1,1.86%
9,Cc1noc(C)c1NC(=O)Nc1ccc2c(c1)C(=O)N([C@@H](C)CO)C[C@H](C)[C@@H](CN(C)C(=O)C1CCCCC1)OCCCC[C@@H](C)O2,3.6%
10,Cc1ccc(C(=O)Nc2ncccc2C)cc1S(=O)(=O)N1CCOCC1,3.68%
11,CCN(CC)C(=O)C1=C(C)N(Cc2ccc(OC)cc2)C(=O)C(CC(=O)NCc2ccco2)C1 (stereo not given),-3.89%
12,O=C(CN1CCN(c2ccc(F)cc2)CC1)Nc1cccc(C(F)(F)F)c1,-10.4%
13,CC(C)NC(=O)N(C)C[C@@H]1OCc2ccccc2-c2c(n(C)c3ccccc23)C(=O)N([C@@H](C)CO)C[C@H]1C,-0.481%
14,O=[N+]([O-])c1ccc2c(c1)Nc1nc3ccccc3nc1N2,47.3% (active)
15,CO[C@H]1CN(C)C(=O)c2ccc(NC(=O)c3cccc(F)c3)cc2OC[C@H](C)N(CC2CC2)C[C@@H]1C,9.27%
16,CCCNC(=S)N1CCC(NC(=O)c2ccc(OC)cc2)CC1,4.39%
17,COc1ccc(-c2noc(CCC(=O)N3CCN(c4cccc(C)c4)CC3)n2)cc1,-6.31%
18,Fc1cccc(Cc2c(-c3cccc(Cl)c3)nc3ccc(Br)cn23)c1,57.3% (active)
19,O=C(Nc1ccon1)c1nc[nH]c1C(=O)NCc1ccccc1,-6.72%
20,CCCN(C)C[C@@H]1Oc2cc(C#Cc3ccc(F)cc3)ccc2S(=O)(=O)N([C@H](C)CO)C[C@H]1C,-2.93%
21,COCCNC(=O)c1ccc2nc(Cc3ccc(OC)c(OC)c3)oc2c1,48.6% (active)
22,CN1c2ccc(C3=CCCCC3)cc2[C@H]2[C@H](CCN2S(=O)(=O)c2ccccc2)[C@@H]1CO,3.61%
23,CC(C)N(C(=O)[C@H]1C[C@H](CC(=O)NCCC2=CCCCC2)C(=O)N2CCc3c([nH]c4cc(CCC(=O)N(C)C)ccc34)[C@]12C)C(C)C,5.79%
24,Cc1cccc(C(=O)N[C@H](C(=O)NCc2cccs2)C(C)C)c1,-4.58%
25,CC1CCc2c(sc3nc4n(c(=O)c23)CCS4)C1 (stereo not given),46.4% (active)
26,Cc1cc(NC(=O)c2cc3ccccc3o2)no1,20.5%
27,O=C(Nc1ccccc1)c1ccc2nsnc2c1,28.4%

row,Compound,reporter increase
1,COc1cc2ccccc2cc1C(=O)Nc1ccc(S(=O)(=O)Nc2cc(C)on2)cc1,5.76%
2,O=C(CN1CCCCCC1)Nc1ccc(Br)cc1[N+](=O)[O-],-0.566%
3,COC(=O)c1c(-c2ccc(C)cc2)csc1N,0.96%
4,CC(C)Cc1nnc(NC(=O)CCNC(=O)c2ccccc2Cl)s1,-1.82%
5,O=C(c1ccccc1)N1C[C@@H]2[C@H](c3ccccc31)[C@@H](CO)N2Cc1cc(F)ccc1F,-1.5%
6,O=C(COC(=O)Cc1ccc(Cl)cc1Cl)NCc1ccco1,-12.6%
7,COc1ccc(C2=NN(C(=O)c3ccccc3C(=O)O)C(c3ccccc3O)C2)cc1 (stereo not given),74.8% (active)
8,C[C@H](CO)N1C[C@H](C)[C@@H](CN(C)C(=O)Nc2ccccc2)Oc2ncc(C3=CCCC3)cc2C1=O,1.19%
9,COc1cc2[nH]c(O)c(C=O)c2cc1OC,3.41%
10,O=C(C[C@@H]1CC[C@@H]2[C@H](COC[C@@H](O)CN2Cc2cc(F)cc(F)c2)O1)NCc1cccc(F)c1,4.76%
11,COc1cccc(CNC(=O)[C@@H]2[C@@H](CO)[C@@H]3Cn4c(ccc(-c5cccnc5)c4=O)[C@@H]3N2C)c1,0.488%
12,N#C[C@H]1[C@@H](c2ccc(-c3ccccc3F)cc2)[C@H](CO)N1C(=O)c1ccccn1,-5.75%
13,C[C@@H]1CN([C@H](C)CO)C(=O)c2ccccc2-c2ccccc2CO[C@H]1CN(C)C(=O)CCC(F)(F)F,-0.31%
14,C[C@@H]1CCCCO[C@@H](CN(C)C(=O)NC2CCCCC2)[C@H](C)CN([C@H](C)CO)C(=O)c2cc(NC(=O)c3ccccc3)ccc2O1,8.88%
15,NS(=O)(=O)c1ccc2nc(NC(=O)C3=COCCO3)sc2c1,-2.59%
16,CCCC(=O)Nc1ccc2c(c1)C(=O)N(C)[C@@H]1CC[C@H](CC(=O)Nc3cn(C)nc3C)O[C@H]1CO2,-3.47%
17,CC(C)c1ccc(C(=O)NCCCc2ccccc2)cc1,55.1% (active)
18,C[C@H](CO)N1C[C@H](C)[C@@H](CN(C)S(=O)(=O)c2ccc(Cl)cc2)Oc2ccc(NS(=O)(=O)c3cccs3)cc2CC1=O,6.86%
19,O=C(CCN1CCCCC1)N[C@@H]1C=C[C@@H](CC(=O)N2CCC(Cc3ccccc3)CC2)O[C@H]1CO,9.59%
20,CC(Sc1ncnc2c1cnn2-c1ccccc1)C(=O)Nc1ccc(N2CCOCC2)cc1 (stereo not given),13.9%
21,Cn1cccc1C(=O)N1CCc2ccccc2C1,28.8%
22,Cc1cccc(S(=O)(=O)N2C[C@H]3[C@@H](c4ccccc42)[C@H](CO)N3Cc2ccc3c(c2)OCO3)c1,-3.41%
23,O=C(CN1C(=O)COc2ccccc21)Nc1ccc(F)cc1,72.1% (active)
24,COc1ccccc1-c1c(C)nn2c(C)c(C(C)=O)cnc12,-4.24%
25,CN1C(=O)c2cc(NC(=O)Nc3ccccc3Cl)ccc2OC[C@H]2O[C@@H](CC(=O)O)CC[C@H]21,3.49%
26,C[C@H]1CCCCO[C@H](CN(C)C(=O)Nc2ccc3c(c2)OCO3)[C@@H](C)CN([C@@H](C)CO)C(=O)c2cc(NC(=O)Nc3ccccc3)ccc2O1,10.9%
27,CO[C@H]1CN(C)C(=O)c2ccc(NC(=O)Nc3ccc4c(c3)OCO4)cc2OC[C@H](C)NC[C@H]1C,37%

row,Compound,reporter increase
1,CNC(=O)C[C@H]1CC[C@H]2[C@@H](COc3ccc(NC(=O)c4cccc(OC)c4)cc3C(=O)N2C)O1,4.25%
2,C[C@@H]1CN([C@@H](C)CO)C(=O)c2cc(NS(=O)(=O)c3ccccc3)ccc2O[C@@H](C)CCCCO[C@@H]1CN(C)S(=O)(=O)c1cccs1,6.97%
3,Cn1c(SCc2c(F)cccc2Cl)nnc1-c1cnccn1,59% (active)
4,CO[C@@H]1CN(C)C(=O)c2cc(NC(=O)C3CCCCC3)ccc2OC[C@@H](C)N(C(=O)Nc2ccc(C(F)(F)F)cc2)C[C@H]1C,9.31%
5,CC1CC(C)CN(CCCNC(=O)c2csc3c2CCCCC3)C1 (stereo not given),-0.645%
6,Cc1csc2nc(COC(=O)c3cccc(N(C)C)c3)cc(=O)n12,82.1% (active)
7,O=C(CN1CCN(c2ccc(O)cc2)CC1)Nc1ccc(-c2ccccc2)cc1,-6.35%
8,CCn1nc(C)c(/C=N/NC(=O)Cc2ccc(Cl)cc2)c1C,64.3% (active)
9,O=C(CSCc1cccs1)N1CCCC1,33.4%
10,C[C@H](CO)N1C[C@H](C)[C@@H](CN(C)Cc2ccncc2)OCCCC[C@H](C)Oc2ccc(NS(=O)(=O)c3ccc(Cl)cc3)cc2C1=O,0.433%
11,Cc1cc(NC(=O)CSc2nc3c(cc2C#N)CCCCC3)no1,-7.82%
12,COc1cc2ccccc2cc1C(=O)Nc1ccncc1,60% (active)
13,Cc1cccc(NC(=O)/C=C/c2ccc3c(c2)OCO3)n1,9.44%
14,CNC[C@H]1Oc2cc(-c3ccc(C(=O)N(C)C)cc3)ccc2S(=O)(=O)N([C@@H](C)CO)C[C@@H]1C,0.467%
15,COc1cc(OC)cc(C(=O)NNC(=O)Cc2cccs2)c1,3.48%
16,O=C(/C=C/c1ccco1)Nc1ccc(Oc2ccccc2)cc1,78% (active)
17,CN1C(=O)c2cc(NC(=O)c3ccccc3)ccc2OC[C@@H]2O[C@H](CC(=O)NCC3CC3)CC[C@@H]21,6.3%
18,CC(=O)Nc1ccc(C(=O)CSc2nc3ccc(C)cc3[nH]2)cc1,1.14%
19,COc1ccccc1-c1nnc(SCC(=O)Nc2ccccc2)o1,50.9% (active)
20,S=C1NC(c2ccccc2)=NCN1c1ccc(Br)cc1,30.7%
21,C[C@H]1CN([C@@H](C)CO)C(=O)Cc2cc(NC(=O)Nc3ccc(F)cc3)ccc2O[C@H]1CN(C)S(=O)(=O)c1ccc(F)cc1,1.01%
22,CC(C)=C1SC(N2CCN(c3cccc(C)c3)CC2)=NC1=O,-1.1%
23,COCc1cccc(-c2csc(C(O)c3ccc(F)cc3)n2)c1 (stereo not given),49.8% (active)
24,COCC(=O)N(C)C[C@H]1[C@@H](c2ccc(-c3cccnc3)cc2)[C@H](CO)N1C(C)=O,3.19%
25,COc1ccc(Cl)cc1NC(=O)CN(C)CC(=O)Nc1ccc2c(c1)OCO2,0.413%
26,Cn1c(CNc2nc(-c3ccccc3)cs2)nnc1SCC(=O)c1ccccc1,6.92%
